High-throughput results from PubChem BioAssay.
A selection: hits, their analogues and other compounds. The true share with any hit is near 3%.
KDM5B inhibitor = Primary screen for KDM5B Histone Demethylases FDH-coupled qHTS; AID 1347165, 2019; actives 2.6% (n = 220,000); KDM5B demethylase, FDH-coupled NADH fluorescence (FDH is formaldehyde dehydrogenase); Potency, µM (titrated, usually from 57.7 µM), usual class: inhibitors; also: potency is read from the fitted curve at half-maximal effect; 0% is about no effect; nearly all actives have a fitted effect of over 70% in size
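Measured: NADH fluorescence change, 30 min, RT. System: KDM5BΔAP 200 nM final, H3K4me3 peptide, α-KG, Fe(II), ascorbate, NAD⁺ plus FDH, pH 7.5 HEPES. Compounds: titrated, 10 min pre-incubation with enzyme.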
IP6K1 inh = Primary qHTS assay for small molecule inhibitors of Inositol hexaphosphate kinase 1 (IP6K1); activity change, % (series mostly up to about 58 µM); actives 0.81% (n = 140,000); Inositol hexakisphosphate kinase 1 (Homo sapiens), Q92551; IP6K1 kinase, ADP-Glo luminescence, 2 h; hits give low values; in the data active = activity change below about -25%; also: % is scaled to controls: 0 for no effect and ±100 for the full control effect
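ADP-Glo luminescence measures ADP made by human IP6K1 during a 2 h RT reaction with ATP/IP6 (mix at 1.3 mM/130 uM); top library doses 57.5 and 19.1 uM final.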
HEK293 viab = GF-AFC viability counterscreen for inhibitors of alpha-synuclein gene (SNCA) expression; Potency, µM (doses to about 57.1 µM), for inactives: at the highest dose activity change, negative = cytotoxicity, actives largely listed as cytotoxic; HEK-293-SNCA-luc viability, GF-AFC fluorescence, 24 h; actives 0.12% (n = 150,000);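 also: potency is read from the fitted curve at half-maximal effect; 0% = DMSO-treated cells and -100% = medium-only wells without cells; nearly all actives have a fitted effect of over 30% in size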
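HEK-293-SNCA-luc cells (1500/well) plated 24 h, then exposed 24 h to a dilution series; GF-AFC added 30 min at 37C, fluorescence 405/540 nm; normalised to medium-only and DMSO wells, Hill fit.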
SNCA expr inh = Primary qHTS assay for inhibitors of alpha-synuclein gene (SNCA) expression; Potency, µM (series often up to 57.2 µM), inactives show at the top dose activity change, negative = inhibition, hits mostly inhibitors; actives 0.17% (n = 140,000); HEK-293 SNCA-luciferase knock-in, luminescence, 24 h;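 also: potency is read from the fitted curve at half-maximal effect; plate controls were DMSO cells for no effect and cell-free wells for full effect; nearly all actives have a fitted effect of over 45% in size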
Numbers without * were called inactive; i = inactive; u = inconclusive; x = no result given; ! = not confirmed by another sample; [ ] = another dose, or the depositor's remark. Unless noted, calls follow the shape of the dose curve; as a rule, active = well fitted curve in the direction sought with a large enough effect; inconclusive = small, poorly fitted or top-dose-only effect, or another doubt; inactive = no such curve, though single readings can be large; an effect the other way counts as inactive or inconclusive.

SMILES	KDM5B inhibitor	IP6K1 inh	HEK293 viab	SNCA expr inh
COc1ccc2[nH]c(C(=O)NCC(=O)N3CCCCCNC(=O)CC3c3ccccc3)cc2c1 (stereo unspecified)	28µM*	-4	-10%	-5%
CCOc1ccc(-c2ccnc(N3CCNC(C)C3)n2)cc1C(=O)O (stereo unspecified)	28µM*	4	3%	u
COc1cccc(CCNC(=O)c2c(C)noc2-c2ccc3c(c2)OCO3)c1	14µM*	4	-1%	5%
Cn1cccc1C(=O)N1CCO[C@@H](COc2ccccn2)[C@@H]1c1ccccc1	x	13	12%	-19%
COc1ccccc1-c1cc(C(=O)NCc2cccc(Cl)c2)nn2cccc12	x	1	-2%	u
CN1Cc2c(cc(N3CCOCC3)nc2-c2cccc(N[S+](C)(=O)[O-])c2)C1=O	35µM*	20	9%[87.6 µM]	107%[87.6 µM]
O=C(NCc1nnc2cc(-c3nc(C4CC4)no3)ccn12)C1CCCCC1	28µM*	7	-18%	-10%
Cn1c(Cn2cccn2)nnc1C1CC(NC(=O)c2sccc2N)C1 (stereo unspecified)	16µM*!	3	-10%	14%
O=C(NCC1CCCCC1)C1(CCO)CCN(c2ncccn2)C1 (stereo unspecified)	32µM*	-10	-1%	16%
CN(CC(=O)N1CCc2nc3cc(-c4ccccc4)[nH]n3c(=O)c2C1)S(=O)(=O)c1cnc[nH]1	28µM*	10	6%	u
Cc1cc(C)cc(NC(=O)CSc2nc3c(cnn3-c3ccc(F)cc3)c(=O)[nH]2)c1	i	-3	-6%	-15%
COc1ccccc1-c1ccnc(N[C@H]2CO[C@H]3[C@@H]2OC[C@@H]3NC(=O)N2CCOCC2)n1	25µM*	-3	0%	-14%
CCNc1nc2c(s1)C(c1cccnc1)CC(=O)N2 (stereo unspecified)	u	-46*	-2%	22%
Cc1ccc(C(=O)NCc2nnc3c(-c4nc(C)no4)cccn23)cc1	28µM*	11	-17%	u
COc1ccc(OC)c([S+](=O)([O-])c2nnn3c2nc(NCCCOC(C)C)c2ccccc23)c1	89µM*	-1	-3%	15%
O=C([C@@H]1CCCN1c1nccc(Nc2ccccc2Cl)n1)N1CCN(Cc2ccccc2)CC1	x	3	-2%[12.5 µM]	-15%
Oc1ccccc1CN1CCNc2cnc(Oc3ccccc3)cc2C1	u	-12	2%[87.6 µM]	-26%[87.6 µM]
CC(C)CNC(=O)c1nc2cccnc2n(CCc2ccccc2)c1=O	x	-7	-9%[12.5 µM]	-2%
COCC(=O)N[C@@H]1CN(Cc2ccccc2)C[C@H]1CN(C)C	i	-10	11%	5%
CCC(=O)NC[C@H]1Cn2c(-c3ccc4c(c3)OCO4)cnc2CO1	u	-1	7%[87.6 µM]	-2%[87.6 µM]
O=C(NCc1cccs1)c1ccc2nccn2c1	35µM*	-14	-9%[87.6 µM]	95%[87.6 µM]
CC(C)N1C[C@@H](COCc2ccccc2)[C@H](c2ccccc2)[S+]1(=O)[O-]	x	7	x	x
COc1ccc(-c2cc3c(cn2)CN(Cc2cccnc2)CCN3)cc1F	35µM*	-15	-5%[87.6 µM]	-1%[87.6 µM]
COc1cc(-c2onc(C)c2C(=O)NCC2CCCO2)cc(OC)c1OC (stereo unspecified)	28µM*	36	-11%	6%
COc1ccc(NS(=O)(=O)c2ccc3c(c2)[C@H]2C=CC[C@H]2[C@@H](c2ccc(C(=O)O)cc2)N3)cc1	u	-58*	-15%	18%
SMILES	KDM5B inhibitor	IP6K1 inh	HEK293 viab	SNCA expr inh
O=C(NCc1cccs1)c1nc2sccn2c1-c1ccncc1	x	3	u	7%[87.6 µM]
CCOc1ccc(-c2cc3c(=O)n(CCNC(=O)c4ccc(Cl)cc4)ccn3n2)cc1	i	-10	8%	86%
COc1cccc(F)c1-c1ncc2c(n1)OCCN(CC1CC1)C2=O	28µM*	2	-16%[87.6 µM]	9%[87.6 µM]
O=C(Nc1ccccc1F)N1CCC(Oc2ccccc2-c2nc(C3CC3)no2)C1 (stereo unspecified)	x	-10	-21%	7%
CN(C)CCNC(=O)Cc1c[nH]c2ncc(-c3ccccc3)cc12	35µM*	-10	2%[87.6 µM]	5%[87.6 µM]
O=C1C(c2c(O)[nH]c3ccccc23)=Nc2ccccc21	x	-16	-11%[23.9 µM]	-23%
CCCCOc1ccc(-c2nc(C3CC(=O)N(C4CCCCC4)C3)no2)cc1 (stereo unspecified)	u	-6	-7%	u
O=C(NCCN1CCCCC1)c1ccc(-c2nnc3ccc(NC(=O)C4CCC4)cn23)cc1	22µM*	-3	-13%	-14%
CCCc1nnc(C[C@@H]2C[C@@H](C(C)C)[C@H](CNCc3cccnc3)C=C2C)o1	i	4	-19%[87.6 µM]	u
O=C(c1ccc(Cl)cc1)N1CCN(c2ccc3nnc(-c4ccccc4)n3n2)CC1	x	-1	x	x
CCCNC(=O)c1c(C)oc2ccn(Cc3ccc(F)cc3)c(=O)c12	i	6	-8%	-17%
CCOc1ccc(C(=O)NCCn2ccn3nc(-c4ccc(OC)cc4)cc3c2=O)cc1	8.9µM*	1	4%	40%
O=C(C1CC1)N1CC[C@](O)(c2ccccc2)[C@H](N2CCCC2)C1	16µM*	19	-6%	-12%
O=C(NC1CCCCCC1)C1CC(=O)N(c2n[nH]c3cccc(F)c23)C1 (stereo unspecified)	32µM*	-6	7%	-20%
O=C(NCc1ccc(-c2ncon2)cc1)[C@H]1CCC[C@@H](O)C1	i	16	-7%	5%
COc1cccc(C2CNC(=O)c3nc(-c4ccc(C(=O)N(C)C)o4)[nH]c3C2)c1 (stereo unspecified)	28µM*	12	-12%	7%
O=C(Cc1cccnc1)N1CCc2c(nc3cc(-c4ccccc4)[nH]n3c2=O)C1	28µM*	12	3%	-9%
COC(=O)N(C)Cc1cccc(N2CCN(C(=O)c3c(Cl)cccc3Cl)CC2)c1	x	-2	x	x
Cc1ccc(-c2nnc3ccc(N4CCN(Cc5ccccc5)CC4)nn23)nc1	35µM*	-9	0%[87.6 µM]	-8%[87.6 µM]
CCOc1cc(/C=C2\C(=O)Nc3ccccc32)ccc1OC(F)F	i	x	x	x
O=C1CCN(CC(O)COc2ccccc2)c2ccc(F)cc2CN1C1CC1 (stereo unspecified)	x	-3	x	x
Cn1ccc2c(C(=O)NCCc3cnc[nH]3)nc(-c3ccccc3)cc21	i	7	-23%[87.6 µM]	44%[87.6 µM]
O=C(Cc1c[nH]c2ncc(-c3ccccc3)cc12)Nc1ccc(Cl)cc1	i	-11	-11%[87.6 µM]	-15%[87.6 µM]
C[S+](=O)([O-])c1ccc(-c2nc(C(=O)N3CCCC3)n3ccncc23)cc1	u	-8	u	u
